# FBW7 act = human FBW7 E3 ligase activation, primary screen; Q969H0; AlphaScreen FBW7–phospho-cyclin E peptide binding, activator screen; normalized activity (activation), % at 26.1 µM; actives 0.13% (n = 650,000); AID 1259310; in the data active means normalized activity above about 1.9%;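 further: purified mutant Fbw7 with reduced substrate affinity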
# TEAD-YAP block = TEAD-YAP interaction inhibition; AID 1259422; HEK-TIYL cells, TEAD-Gal4/YAP UAS-luciferase luminescence; inhibition, % at 9.12 µM; actives 1.4% (n = 640,000); in the data active means inhibition above about 32%
# GPR151 activ = activators of human GPR151; PathHunter beta-arrestin GPR151 cells, luminescence; Q8TDV0; AID 1508602; actives 1% (n = 650,000); activation, % at 11.2 µM; in the data active means activation above about 4.9%
# MITF inh = human MITF inhibition, primary screen; inhibition, % at 2.6 µM; O75030; AlphaScreen MITF homodimerization, bead proximity signal; actives 0.91% (n = 650,000); in the data active means inhibition above about 50%
# GPR151 confirm = confirmation of human GPR151 activators; GPR151 PathHunter beta-arrestin cells, luminescence, 90 min; % of EA-reagent control over plate median; shares compounds with GPR151 activ; activation, % at 11.2 µM; 6,700 tested, under 10 active;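 active means mean percent activation across replicates above the confirmation screen cutoff of 4.91%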
# GPR119 counter = counter-screen for GPR151 activators: effect on human GPR119 | shares compounds with GPR151 activ | actives 0.3% (n = 6,700) | GPR119 PathHunter beta-arrestin cells, luminescence, 90 min; 0 = compound-well median, 100 = enzyme-acceptor control | activation, % at 11.2 µM | AID 1508611;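 active means mean percent activation in the counterscreen above 29.09%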;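 further: counterscreen on off-target GPR119 to flag nonselective hits from the GPR151 activator screen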
# Target sequence (Q8TDV5 whole entry, looked up): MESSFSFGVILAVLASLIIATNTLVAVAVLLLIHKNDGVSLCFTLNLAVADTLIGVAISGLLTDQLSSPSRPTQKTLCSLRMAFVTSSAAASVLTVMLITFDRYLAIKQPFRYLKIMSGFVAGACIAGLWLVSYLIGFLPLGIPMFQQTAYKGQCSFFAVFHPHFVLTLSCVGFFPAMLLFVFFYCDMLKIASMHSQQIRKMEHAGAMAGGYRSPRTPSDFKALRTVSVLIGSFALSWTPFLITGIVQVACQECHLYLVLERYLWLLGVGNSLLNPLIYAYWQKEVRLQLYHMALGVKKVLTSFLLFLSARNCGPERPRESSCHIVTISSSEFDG
# A number is an active result; – = inactive; · = no result given; ! = a repeat was not active. Most compounds without a hit are left out; they make up all but 3.5% or so of the library.
SMILES,FBW7 act,TEAD-YAP block,GPR151 activ,MITF inh,GPR151 confirm,GPR119 counter
O=C1C2C(c3ccccc3)C=CC(c3ccccc3)C2C(=O)N1c1ccccc1Cl (stereo not given),–,–,–,–,·,·
NC(=O)Cn1ccn(-c2cccc(Cl)c2)c(=O)c1=O,–,–,8.1,–,–,–
CCCCOc1ccc(OC(=O)Cn2c3ccccc3c(=O)c3ccccc32)cc1,–,–,–,–,·,·
CCCCSc1nnc2c(n1)OC(c1cc(OC(C)=O)ccc1Br)N(C(C)=O)c1ccccc1-2 (stereo not given),–,–,–,–,·,·
Cc1ccc(C(=O)O)cc1NC(=O)Nc1ccc([N+](=O)[O-])cc1,–,–,–,–,·,·
COc1ccc(CCNC(=O)c2cncc(Nc3ncccn3)c2)cc1,–,–,6.9,–,–,–
C/C(=N\NC(=O)c1ccc(N2CCCC2=O)cc1)c1ccccn1,–,–,9.1,–,–,–
O=C(CCc1nnc(C2(c3ccc(Cl)cc3)CCC2)o1)NCc1ccccn1,–,–,5.1,–,–,–
COc1ccc(CC(=O)Nc2ccc(N3CCC(NC4CCOC4)CC3)cc2)cc1 (stereo not given),–,–,–,–,·,·
O=C(COC(=O)c1ccc(Oc2ccc(C(=O)c3ccccc3)cc2)cc1)c1ccccc1,–,–,–,–,·,·
Cc1cccc(NC(=O)Nc2cnn(-c3cccc(C(=O)NOCc4ccccc4)c3)c2)c1,–,–,4.9,–,–,–
Nc1cc(C(=O)OCC(=O)Nc2cccc(S(N)(=O)=O)c2)ccc1Cl,–,–,6.4,–,–,–
CCOC(=O)c1c(NC(=O)CSc2nnc(CNC(=O)c3ccc(C)c(C)c3)n2CCc2ccccc2)sc2c1CCC2,–,–,–,–,·,·
CC(=O)OC[C@H]1O[C@@H](n2ccc(=O)[nH]c2=S)C(OC(C)=O)C1OC(C)=O (stereo not given in full),–,–,5.9,–,–,–
c1cnc(Nc2nc(Nc3ccc4c(c3)OCO4)c3ncn(-c4ccsc4)c3n2)cn1,–,–,–,–,·,·
O=C(CN1C(=O)C2CCCN2C(=O)c2ccccc21)Nc1ccc(F)cc1 (stereo not given),–,–,–,–,·,·
Cc1ccc(S(=O)(=O)c2nc(NCCN(C)C)sc2Cl)cc1,–,–,5.2,–,–,–
Oc1c(C=Nc2ccccc2)sc2ccccc12,–,–,–,–,·,·
COC(=O)c1cc(C)sc1NC(=S)N1CCCCCC1,–,–,8.7,–,–,–
Cc1cccc(N2C(=O)C=CC2=O)c1C,–,–,–,–,·,·
CCCC1=NN2C(=N)/C(=C/c3ccc(-c4ccc(C(=O)OCC)cc4)o3)C(=O)N=C2S1,–,–,5.2,–,–,–
CCc1nnc(NS(=O)(=O)c2ccc(NC(=O)c3ccccc3)cc2)s1,–,–,–,–,·,·
Cc1cc(C)c(S(=O)(=O)N2CCN(C)CC2)cc1C,–,–,–,–,·,·
O=C(Cc1ccc(N2CCC(NCCn3ccnc3)CC2)cc1)NCCc1cccc(F)c1,–,–,6.0,–,–,–
COc1ccc(CN2CCN(Cc3ccc(Br)cc3)CC2)c(OC)c1,–,–,–,–,·,·
SMILES,FBW7 act,TEAD-YAP block,GPR151 activ,MITF inh,GPR151 confirm,GPR119 counter
COc1cc(CNc2ncccn2)cc(OC)c1OC,–,–,–,–,·,·
Cc1c(Br)c([N+](=O)[O-])nn1CC(=O)Nc1sc2c(c1C(N)=O)CCCC2,–,–,–,–,·,·
CC[C@@H](C(=O)[C@@H](C)[C@@H](O)[C@H](C)CCc1ccc(C)c(O)c1C(=O)O)[C@H]1O[C@](CC)([C@H]2CC[C@](O)(CC)[C@H](C)O2)C[C@@H]1C,–,–,21.2,–,–,–
COC(=O)C(CCSC)NC(=O)c1ccc(Cl)cc1Cl (stereo not given),–,–,9.7,–,–,–
CCOc1cc(/C=C2/C(=N)N3N=C(CC)SC3=NC2=O)cc(Cl)c1OCCOc1cc(C)ccc1C,–,–,8.4,–,–,–
CCOC(=O)C1=C(C)N=C2SCC(=O)N2C1c1ccc(OC)c2ccccc12 (stereo not given),–,–,–,–,·,·
Cc1cccc(NC(=O)NCC(c2ccc3c(c2)CCN3C)N2CCN(C)CC2)c1 (stereo not given),–,–,5.0,–,–,–
c1ccc(Cn2cc(-c3ncoc3-c3ccnc(Nc4ccc(N5CCOCC5)cc4)c3)cn2)cc1,–,45.3,6.0,–,–,–

# Bioassay records (PubChem)
